Only some compounds are listed: those with a hit (about 2.3% of all), similar ones and a draw of the others.
Rtt109 HAT inh – inhibitors of C. albicans Rtt109/Vps75 HAT, primary screen, biochemical, ThioGlo CoA-SH fluorescence, plate reader; Histone acetyltransferase RTT109 (Candida albicans (strain SC5314 / ATCC MYA-2876)), …; purified Rtt109/Vps75, 4 h; inhibition, % at 34.9 µM; hit rate 0.16% among 330,000; AID 540336, 2011;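 active = inhibition of at least 50% in every replicate; inconclusive = best replicate reaches 50% inhibition but some replicates fall short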
Target sequence (Q5AAJ8 whole entry, looked up): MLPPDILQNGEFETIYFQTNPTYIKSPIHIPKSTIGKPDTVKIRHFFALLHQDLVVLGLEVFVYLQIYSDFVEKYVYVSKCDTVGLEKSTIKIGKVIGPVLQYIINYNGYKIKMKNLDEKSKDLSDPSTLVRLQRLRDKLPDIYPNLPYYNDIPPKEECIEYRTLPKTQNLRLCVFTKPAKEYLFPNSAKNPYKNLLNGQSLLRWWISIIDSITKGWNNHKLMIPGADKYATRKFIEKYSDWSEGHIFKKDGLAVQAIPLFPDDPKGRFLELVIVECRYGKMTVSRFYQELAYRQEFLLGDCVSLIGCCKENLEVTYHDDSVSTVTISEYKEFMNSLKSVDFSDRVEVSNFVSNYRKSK
SIRT5 inh – SIRT5 desuccinylase inhibitors, primary screen, biochemical, fluorescence imaging, single point, set 5; inhibition, % at 15 µM; hit rate 1.1% among 330,000; Purified SirT5, succinyl-peptide AMC, trypsin-coupled fluorescence; NAD-dependent protein deacylase sirtuin-5, mitochondrial (Homo sapiens), Q9NXA8; in the data active = inhibition above about 15%; inconclusive = no clear call, values can overlap the other calls
Target sequence (Q9NXA8 whole entry, looked up): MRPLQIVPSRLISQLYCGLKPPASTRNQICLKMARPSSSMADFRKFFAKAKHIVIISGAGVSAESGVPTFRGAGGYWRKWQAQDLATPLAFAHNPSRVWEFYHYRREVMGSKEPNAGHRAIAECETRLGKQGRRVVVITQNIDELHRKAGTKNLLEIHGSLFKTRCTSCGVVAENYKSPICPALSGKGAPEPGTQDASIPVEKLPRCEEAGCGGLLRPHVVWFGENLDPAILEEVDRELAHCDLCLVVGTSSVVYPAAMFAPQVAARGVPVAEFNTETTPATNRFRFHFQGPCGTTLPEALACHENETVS
PDI turbidity – inhibitors of human PDI, primary screen, biochemical, turbidity, single point, plate reader. Protein disulfide-isomerase (Homo sapiens), P07237. PDI insulin aggregation turbidity, A650, 90 min. inhibition, % at 10 µM. hit rate 0.052% among 350,000. AID 588391, 2011;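 active = mean inhibition across replicates of 30% or more, whatever share of single replicates reach that level; inconclusive = mean inhibition below 30% while every single replicate reaches 30%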
DENV2 CPE – inhibitors of DENV2 cytopathic effect, primary screen, cell-based, plate reader, single concentration; DENV2-infected cells, cytopathic effect rescue; CPE inhibition, % at 9.99 µM; hit rate 1.7% among 350,000; AID 651640, 2012; in the data active = CPE inhibition above about 20%, passing the limit was not always enough; inconclusive = no clear call, values can overlap the other calls; tested in BHK-21 cells;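 also: 0% = median of neutral control wells and 100% = median of positive control wells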
ERp5 block – inhibitors of ERp5-driven insulin aggregation, primary screen, biochemical, turbidity, absorbance 650 nm, single point; Protein disulfide-isomerase A6 (Homo sapiens), Q15084; 90 min; inhibition, % at 9.99 µM; hit rate 0.05% among 350,000; AID 651711, 2012;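 active = mean replicate inhibition above about 25%, with every replicate also reaching it, limit read from the data, passing the limit was not always enough; inconclusive = only one of those two criteria met; inactive = neither criterion met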
* marks the source's active call; other numbers are inactive results; ? = inconclusive; nt = not tested or not shown.

SMILES | Rtt109 HAT inh | SIRT5 inh | PDI turbidity | DENV2 CPE | ERp5 block
O=C(N[C@H]1C=C[C@@H](CC(=O)N2CCN(c3ccccc3)CC2)O[C@H]1CO)c1ccccc1 | nt | 1.9 | nt | 70.9* | -2.9
COc1cccc(S(=O)(=O)N2CC3(CN(C(=O)Nc4ccc(F)cc4)[C@H](CO)c4[nH]c5cc(OC)ccc5c43)C2)c1 | nt | nt | nt | 127.6* | nt
Cc1noc(C)c1NC(=O)N(C)C[C@@H]1Oc2ccc(NC(=O)C3CCCCC3)cc2CC(=O)N([C@H](C)CO)C[C@H]1C | nt | -3.2 | nt | 2.2 | 3.2
C[C@@H]1CN([C@H](C)CO)C(=O)c2cccc(NC(=O)c3ccc(-c4nccs4)cc3)c2O[C@@H]1CN(C)C(=O)Nc1ccc(F)cc1 | nt | 5.2 | nt | 62.9* | 0.6
Cc1cc(C(=O)COC(=O)C2=COCCO2)c(C)n1-c1ccc2c(c1)OCO2 | -1.6 | nt | 5.4 | nt | nt
Cc1noc(C)c1NC(=O)N(C)C[C@H]1Oc2ccc(NC(=O)NC3CCCCC3)cc2CC(=O)N([C@H](C)CO)C[C@H]1C | nt | nt | nt | 21.6* | 2.0
O=C(c1cnccn1)N1CC(=O)N2[C@H](CO)[C@@H](c3ccc(C4=CCCCC4)cc3)[C@@H]2C1 | nt | 28.4* | nt | 11.0 | -4.1
C[C@@H]1CCCCO[C@H](CN(C)C(=O)Nc2ccc(F)cc2)[C@H](C)CN([C@@H](C)CO)C(=O)c2cc(NC(=O)Nc3cccc4ccccc34)ccc2O1 | nt | 5.8 | nt | -0.8 | -0.6
CCOc1ccc(/C=C2\SC(=O)N(CCNC(=O)CN3C(=O)NC4(CCCC4)C3=O)C2=O)cc1OC | 9.3 | -3.7 | -26.2 | 55.6* | -5.6
C[C@H]1CN([C@@H](C)CO)C(=O)Cc2cc(NS(=O)(=O)c3ccccc3)ccc2O[C@H]1CN(C)C(=O)Nc1ccc(F)cc1 | nt | 1.4 | nt | 4.5 | -2.8
O=C(c1ccncc1)N1C[C@@H]2[C@H](c3ccccc31)[C@H](CO)N2C(=O)Nc1cccc(F)c1 | nt | 18.0* | nt | 2.6 | -3.0
CO[C@@H]1CN(C)C(=O)c2cc(NC(=O)Nc3cccc(F)c3)ccc2OC[C@@H](C)N(C(C)=O)C[C@@H]1C | nt | -4.8 | nt | 1.1 | -15.0
C[C@@H]1CCCCO[C@@H](CN(C)Cc2ccc(Cl)c(Cl)c2)[C@H](C)CN([C@@H](C)CO)C(=O)c2cc(NS(=O)(=O)c3cccs3)ccc2O1 | nt | 25.1* | nt | -32.0 | -4.9
C[C@@H]1CCCCO[C@H](CN(C)Cc2ccncc2)[C@H](C)CN([C@H](C)CO)C(=O)c2cc(NS(=O)(=O)c3ccccc3)ccc2O1 | nt | 8.0 | nt | 28.0* | -1.1
C[C@@H]1CN([C@H](C)CO)C(=O)c2cc(NC(=O)NC3CCCCC3)ccc2O[C@H]1CN(C)CC1CCCCC1 | nt | 0.0 | nt | -16.6 | -1.6
COc1ccccc1S(=O)(=O)N1CCN(S(=O)(=O)c2cccs2)CC1 | -4.4 | -4.3 | -2.9 | -8.5 | -11.3
COc1ccccc1CN1[C@@H]2CN(C(=O)c3ccncc3)c3ccccc3[C@@H]2[C@@H]1CO | nt | -3.0 | nt | -8.0 | -1.0
COCC#Cc1ccc([C@@H]2[C@@H](CO)N3CCCCN(S(=O)(=O)c4cccc(OC)c4)C[C@H]23)cc1 | nt | nt | nt | nt | 0.7
COc1ccc(S(=O)(=O)N[C@H]2C=C[C@@H](CC(=O)NCCc3ccncc3)O[C@H]2CO)cc1 | nt | 28.6* | nt | 2.7 | -1.4
O=C(CCN1CCCCC1)N[C@@H]1C=C[C@H](CC(=O)N2CCC(Cc3ccccc3)CC2)O[C@H]1CO | nt | 15.3* | nt | 2.6 | -2.9
Cc1ccc(S(=O)(=O)N(C)C[C@H]2Oc3c(NC(=O)Nc4ccc5c(c4)OCO5)cccc3C(=O)N([C@H](C)CO)C[C@H]2C)cc1 | nt | 12.5 | nt | -1.8 | -0.9
COCC#Cc1ccc2c(c1)O[C@@H](CN(C)Cc1ccncc1)[C@@H](C)CN([C@H](C)CO)S2(=O)=O | nt | -1.6 | nt | -7.2 | -0.5
CN(C)CCN1CCN(C2CN(C3CCCCC3)S(=O)(=O)C2)CC1 (configuration not stated) | nt | -1.4 | nt | -2.5 | 0.2
COc1ccccc1-c1cn(CC[C@@H]2CC[C@H](NS(=O)(=O)c3ccccc3C)[C@@H](CO)O2)nn1 | nt | -0.8 | nt | -1.1 | -4.9
CC(=O)N(C)C[C@H]1Oc2cc(C#Cc3ccccc3)ccc2S(=O)(=O)N([C@@H](C)CO)C[C@H]1C | nt | 3.2 | nt | 13.8 | -3.2
SMILES | Rtt109 HAT inh | SIRT5 inh | PDI turbidity | DENV2 CPE | ERp5 block
CCCNC(=O)Nc1ccc2c(c1)C(=O)N(C)[C@H]1CC[C@H](CC(=O)OC)O[C@@H]1CO2 | nt | -5.3 | nt | -7.3 | -0.1
C[C@@H]1CN([C@@H](C)CO)C(=O)c2cc(NS(=O)(=O)c3cccs3)ccc2O[C@@H](C)CCCCO[C@H]1CN(C)Cc1ccccc1 | nt | nt | nt | 41.9* | -7.1
COc1ccc(NC(=O)N(C)C[C@@H]2Oc3cc(C#CCN(C)C)ccc3S(=O)(=O)N([C@@H](C)CO)C[C@@H]2C)cc1 | nt | -3.8 | nt | 10.4 | -4.1
C[C@@H]1CN([C@H](C)CO)C(=O)c2cccc(NS(=O)(=O)c3cccs3)c2O[C@@H]1CN(C)S(=O)(=O)c1cccs1 | nt | -1.5 | nt | 1.2 | -2.8
C[C@@H]1CN([C@@H](C)CO)C(=O)c2c(c3ccccc3n2C)-c2ccccc2CO[C@H]1CN(C)C(=O)Nc1ccc(-c2ccccc2)cc1 | nt | -3.7 | nt | ? | 3.8
COC(=O)c1c(-c2ccc(OC)cc2)sc2cc3c(cc12)OCO3 | -10.5 | nt | 13.4 | 20.5* | -6.3
CO[C@@H]1CN(C)C(=O)c2ccc(NC(=O)Nc3cccc(F)c3)cc2OC[C@@H](C)N(C(=O)Nc2c(C)noc2C)C[C@H]1C | nt | nt | nt | 62.9* | 0.0
CNC[C@H]1Oc2c(NC(=O)c3ccncc3)cccc2C(=O)N([C@@H](C)CO)C[C@H]1C | nt | -1.7 | nt | 38.5* | -5.3
CCCCCC(=O)N1C[C@@H](n2cc(C3CC3)nn2)[C@H](O)C[C@@H]1c1ccccc1 | nt | -6.5 | 5.3 | 24.8* | 0.6
C/C(CC(=O)Nc1ccc2c(c1)OCCO2)=N\NC(=O)Cc1ccccc1 | 12.2 | -0.5 | -6.4 | -1.0 | 3.9
COc1cccc(NC(=O)CN(C)C(=O)c2cccc(S(=O)(=O)N3c4ccccc4CC3C)c2)c1 (configuration not stated) | 3.2 | -1.6 | -0.5 | 57.8* | 7.6
COc1ccc(NC(=O)CSc2nnc(-c3ccccc3)n2N)cc1 | 59.4* | nt | -4.0 | nt | nt
COc1ccc(S(=O)(=O)Nc2ccc3c(c2)C(=O)N([C@@H](C)CO)C[C@H](C)[C@@H](CN(C)S(C)(=O)=O)OCCCC[C@@H](C)O3)cc1 | nt | -9.3 | nt | 5.2 | -6.7

Screening results (PubChem)
